Measured values as given in PubChem BioAssay (Tox21).
Values joined by “and” are separate entries in the source; they are usually repeats but may differ in a detail not shown here. Equal entries are not always repeated. Results filed as inconclusive are left out. Entries that show only a call come without a potency. Where a structure was tested more than once in an assay, its records may differ in their call. Active and inactive are the calls of the source. Unless noted, calls come from the whole dose curve; as a rule, active = well fitted curve in the direction sought with a large enough effect in the repeat runs; inconclusive = weak or mixed curves; inactive = no such curve, though single readings can be large; an effect the other way counts as inactive or inconclusive.

Assays:
[1] = qHTS assay for small molecule agonists of the p53 signaling pathway (AID 651631; calls by dose curve; note: nearly all actives have a fitted effect of over 15% in size; note: potency is the fitted concentration of half-maximal effect)
How it was run: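 Fluorescence intensity from cleaved LiveBLAzer B/G substrate (2 h, room temperature) served as the signal. Beforehand, HCT-116 reporter cells bearing p53 response elements were treated 16 h at 37 °C with DMSO-dissolved compounds.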

[2] = qHTS assay for small molecules that induce genotoxicity in human embryonic kidney cells expressing luciferase-tagged ATAD5 (AID 651632); note: nearly all actives have a fitted effect of over 15% in size; note: potency is the fitted concentration of half-maximal effect
How it was run: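 Quantitative HTS in HEK293T expressing luciferase-tagged ATAD5, whose levels rise upon DNA damage. Exposure ran 16 hr at 37C and 5% CO2, with luminescence read 30 min after Amplite addition at room temperature.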

[3] = qHTS assay for small molecule agonists of the p53 signaling pathway - cell viability (AID 651633; calls by dose curve; note: nearly all actives have a fitted effect of over 30% in size; note: potency is the fitted concentration of half-maximal effect)
How it was run: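 p53RE-bla cells, seeded at 4,000 per well and rested 5 h at 37 C/5% CO2, received compounds in DMSO for 16 h at 37 C. CellTiter-Glo was then added, and luminescence was read after 30 min at room temperature to gauge cytotoxicity.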

[4] = qHTS assay for small molecule disruptors of the mitochondrial membrane potential - cell viability (AID 720634; calls by dose curve; note: nearly all actives have a fitted effect of over 20% in size; note: potency is the fitted concentration of half-maximal effect)
How it was run: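 ATP-based luminescent viability readout (CellTiter-Glo, 30 min, room temperature) in HepG2 cells multiplexed with the m-MPI membrane potential dye; compound exposure lasted 1 hr at 37 C.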

[5] = qHTS assay for small molecule disruptors of the mitochondrial membrane potential (AID 720635); note: potency is the fitted concentration of half-maximal effect
How it was run: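 HepG2 cells (2,000/well) attached overnight at 37C, then took compound for 1 hr at 37C, 5% CO2. Mito-MPS dye was added for 30 min; fluorescence was read at 490/535 nm (monomers) and 540/590 nm (aggregates).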

[6] = qHTS assay to test for compound auto fluorescence at 590 nm (red) in HepG2 cells (AID 720674)
How it was run: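 Rose Bengal sodium served as the red fluorophore standard. HepG2 monolayers (overnight attachment, MEM with 10% FBS) were exposed to test compounds for 1 hr at 37 C and read at Ex 540/Em 590 nm.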

[7] = qHTS assay to test for compound auto fluorescence at 535 nm (green) in HepG2 cells (AID 720675)
[8] = qHTS assay to test for compound auto fluorescence at 590 nm (red) in HEK293 cells (AID 720679)
How it was run: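 Autofluorescence equivalency to Rose Bengal sodium, 540/590nm, in HEK293 cells exposed overnight to 23 nL compound per well.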

[9] = qHTS assay to test for compound auto fluorescence at 460 nm (blue) in HEK293 cells (AID 720678)
How it was run: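 Auto fluorescence in the blue band was quantified as triamterene equivalency. HEK293 cells were seeded at 2,000/well, dosed after a 4-5 hr attachment, and kept overnight at 37C before the 405/460 nm reading.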

[10] = qHTS assay for small molecules that induce genotoxicity in human embryonic kidney cells expressing luciferase-tagged ATAD5 - cell viability (AID 651634; calls by dose curve; note: nearly all actives have a fitted effect of over 25% in size; note: potency is the fitted concentration of half-maximal effect)
How it was run: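 After 15.5 hr incubation with compound at 37C, 5% CO2, HEK293T ATAD5-luciferase cells received CellTiter-Fluor reagent; fluorescence intensity was quantified following 30 min at 37C.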

SMILES: CCCCN(CCCC)N=O
- Potency [1]: inactive
- Potency [2]: inactive
- Potency [3]: inactive
- Potency [4]: inactive
- Potency [5]: inactive
- outcome [6]: inactive
- outcome [7]: inactive
- outcome [8]: inactive

SMILES: CN(C)c1ccc(C(=O)c2ccc(N(C)C)cc2)cc1
- Potency [1]: 605 nM (active) and 273 nM (active)
- Potency [2]: 27 µM (active)
- Potency [3]: inactive
- Potency [5]: 53.9 µM (active)
- outcome [6]: inactive
- outcome [7]: inactive
- outcome [9]: inactive
- outcome [8]: inactive

SMILES: ClC1C(Cl)C(Cl)C(Cl)C(Cl)C1Cl (stereo not drawn)
- Potency [1]: inactive
- Potency [3]: inactive
- Potency [10]: inactive
- Potency [4]: inactive
- outcome [6]: inactive
- outcome [7]: inactive
- outcome [9]: inactive
- outcome [8]: inactive

SMILES: O=C(CCl)c1ccccc1
- Potency [2]: 68.6 µM (active)
- Potency [3]: inactive
- Potency [4]: inactive
- Potency [5]: inactive
- outcome [6]: inactive
- outcome [7]: inactive
- outcome [8]: inactive

SMILES: COP(=S)(OC)Oc1ccc([N+](=O)[O-])cc1
- Potency [1]: inactive
- Potency [3]: inactive
- Potency [4]: inactive and 54.5 µM (active)
- Potency [5]: 34.4 µM (active)
- outcome [6]: inactive
- outcome [7]: inactive
- outcome [9]: inactive
- outcome [8]: inactive

SMILES: N#CC(Br)Br
- Potency [2]: inactive
- Potency [3]: inactive
- Potency [4]: inactive
- Potency [5]: inactive
- outcome [6]: inactive
- outcome [7]: inactive
- outcome [8]: inactive

SMILES: C#CCOS(=O)OC1CCCCC1Oc1ccc(C(C)(C)C)cc1 (stereo not drawn)
- Potency [2]: inactive
- Potency [3]: inactive
- Potency [10]: inactive
- Potency [4]: inactive and 3.86 µM (active)
- Potency [5]: 15.4 µM (active) and 24.3 µM (active)
- outcome [6]: inactive
- outcome [7]: inactive
- outcome [8]: inactive

SMILES: Cc1cccc(N)c1N
- Potency [2]: inactive
- Potency [3]: inactive
- Potency [10]: inactive
- Potency [4]: inactive
- Potency [5]: 21 µM (active) and 17.2 µM (active)
- outcome [6]: inactive
- outcome [7]: inactive
- outcome [9]: inactive
- outcome [8]: inactive

SMILES: Cc1ccc(N)c(N)c1
- Potency [2]: 68.8 µM (active) and 68.6 µM (active)
- Potency [3]: inactive
- Potency [10]: inactive
- Potency [4]: inactive
- outcome [6]: inactive
- outcome [7]: inactive
- outcome [9]: inactive
- outcome [8]: inactive

SMILES: Cc1ccc2c(c1N)C(=O)c1ccccc1C2=O
- Potency [2]: 13.5 µM (active) and 9.69 µM (active)
- Potency [3]: inactive
- Potency [10]: 12.2 µM (active)
- Potency [5]: 480 nM (active) and 386 nM (active)
- outcome [6]: inactive
- outcome [7]: inactive
- outcome [9]: inactive
- outcome [8]: inactive

SMILES: c1cc(OCC2CO2)ccc1Cc1ccc(OCC2CO2)cc1 (stereo not drawn)
- Potency [2]: inactive
- Potency [3]: 54.7 µM (active)
- Potency [4]: inactive
- outcome [6]: inactive
- outcome [7]: inactive
- outcome [8]: inactive

SMILES: S=C1NCCN1
- Potency [1]: inactive
- Potency [3]: inactive
- outcome [6]: inactive
- outcome [7]: inactive
- outcome [9]: inactive
- outcome [8]: inactive

SMILES: C=CCc1ccc2c(c1)OCO2
- Potency [1]: inactive
- Potency [3]: inactive
- Potency [4]: inactive
- outcome [6]: inactive
- outcome [7]: inactive
- outcome [9]: inactive
- outcome [8]: inactive

SMILES: N#Cc1cc(Br)c(O)c(Br)c1
- Potency [2]: inactive
- Potency [3]: inactive
- Potency [10]: inactive
- Potency [4]: 11.7 µM (active)
- Potency [5]: 13.7 µM (active) and 4.17 µM (active)
- outcome [6]: inactive
- outcome [7]: inactive
- outcome [9]: inactive
- outcome [8]: inactive

SMILES: Oc1cc(Cl)c(Cl)cc1Cl
- Potency [2]: inactive
- Potency [3]: inactive
- Potency [5]: 5.96 µM (active) [middle of 4 runs]
- outcome [6]: inactive
- outcome [7]: inactive
- outcome [9]: inactive
- outcome [8]: inactive

SMILES: CCCCN(CC)c1c([N+](=O)[O-])cc(C(F)(F)F)cc1[N+](=O)[O-]
- Potency [2]: inactive
- Potency [3]: inactive
- Potency [10]: inactive
- Potency [4]: inactive
- Potency [5]: 6.86 µM (active)
- outcome [6]: inactive
- outcome [7]: inactive
- outcome [9]: inactive
- outcome [8]: inactive

SMILES: O=C(NC(=O)c1c(F)cccc1F)Nc1ccc(Cl)cc1
- Potency [2]: inactive
- Potency [3]: inactive
- Potency [4]: inactive
- Potency [5]: inactive
- outcome [6]: inactive
- outcome [7]: inactive
- outcome [9]: inactive
- outcome [8]: inactive

SMILES: C=CCc1ccc(OC)cc1
- Potency [3]: inactive
- Potency [10]: inactive
- Potency [4]: inactive
- outcome [6]: inactive
- outcome [7]: inactive
- outcome [8]: inactive

SMILES: CCc1cccc(CC)c1N(COC)C(=O)CCl
- Potency [2]: inactive
- Potency [3]: inactive
- Potency [10]: inactive
- Potency [4]: inactive
- outcome [6]: inactive
- outcome [7]: inactive
- outcome [9]: inactive
- outcome [8]: inactive

SMILES: Brc1ccc(Oc2cc(Br)c(Br)cc2Br)c(Br)c1
- Potency [2]: inactive
- Potency [3]: inactive
- Potency [4]: inactive
- Potency [5]: 4.86 µM (active) and 8.7 µM (active)
- outcome [6]: inactive
- outcome [7]: inactive
- outcome [9]: inactive
- outcome [8]: inactive

SMILES: C1=Cc2cccc3cccc1c23
- Potency [2]: inactive
- Potency [3]: inactive
- Potency [10]: inactive
- Potency [4]: inactive
- outcome [6]: inactive
- outcome [7]: inactive
- outcome [8]: inactive

SMILES: Nc1ccc(-c2ccc(N)c(N)c2)cc1N
- Potency [2]: inactive
- Potency [3]: 48.6 µM (active)
- Potency [10]: inactive
- Potency [4]: inactive
- Potency [5]: 216 nM (active) and 7.7 µM (active)
- outcome [6]: inactive
- outcome [7]: inactive
- outcome [9]: inactive
- outcome [8]: inactive

SMILES: C[C@]12CCC(=O)C[C@@H]1CC[C@@H]1[C@@H]2CC[C@]2(C)[C@@H](O)CC[C@@H]12
- Potency [1]: inactive
- Potency [3]: inactive
- outcome [6]: inactive
- outcome [7]: inactive
- outcome [9]: inactive
- outcome [8]: inactive

SMILES: NC(=S)Nc1ccccc1
- Potency [2]: inactive
- Potency [3]: inactive
- Potency [10]: inactive
- outcome [6]: inactive
- outcome [7]: inactive
- outcome [9]: inactive
- outcome [8]: inactive

SMILES: CCC(C)c1ccc(O)cc1 (stereo not drawn)
- Potency [2]: inactive
- Potency [3]: inactive
- Potency [10]: inactive
- Potency [4]: inactive
- Potency [5]: 27.6 µM (active) and 24.3 µM (active)
- outcome [6]: inactive
- outcome [7]: inactive
- outcome [9]: inactive
- outcome [8]: inactive

SMILES: O=S(=O)(Oc1ccc(Cl)cc1)c1ccc(Cl)cc1
- Potency [2]: inactive
- Potency [3]: inactive
- Potency [10]: inactive
- Potency [4]: inactive
- Potency [5]: 31 µM (active) and 12.2 µM (active)
- outcome [6]: inactive
- outcome [7]: inactive
- outcome [9]: inactive
- outcome [8]: inactive

SMILES: Cc1c(COC(=O)[C@@H]2[C@H](/C=C(\Cl)C(F)(F)F)C2(C)C)cccc1-c1ccccc1
- Potency [2]: inactive
- Potency [10]: inactive
- Potency [4]: inactive
- Potency [5]: 26.7 µM (active) and 34.3 µM (active)
- outcome [6]: inactive
- outcome [7]: inactive
- outcome [9]: inactive
- outcome [8]: inactive
